# Screening data deposited in PubChem by National Center for Advancing Translational Sciences (NCATS).
# MCF10A rereplic: inducers of DNA re-replication in MCF 10A breast cells. MCF 10A DNA re-replication, Hoechst nuclear intensity, 48 h. Potency, µM (top dose mostly 46.1 µM), for the others: at the highest dose activity, positive = re-replication, usual class: activators. 350,000 tested, 2.9% active. AID 624296; note: potency is the fitted concentration of half-maximal effect; % of control where 0% means no effect; nearly all actives have a fitted effect of over 50% in size
# KB-3-1 cytotox: KB-3-1 parental cell cytotoxicity | KB-3-1 viability, CellTiter-Glo ATP luminescence, 72 h | Potency, µM (top dose mostly 46.1 µM), actives largely listed as cytotoxic | 400,000 tested, 1.4% active | AID 1347075; note: potency is the fitted concentration of half-maximal effect; % is set by controls: 0 for no effect and ±100 for the full control effect; nearly all actives have a fitted effect of over 60% in size
#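 Here the drug-naive KB-3-1 line serves as comparator for MDR sub-line selectivity; cells received compound titrations, 72 h at 37 °C, then CellTiter-Glo readout.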
# SW480 rerep: DNA re-replication induction in SW480 cells. SW480 DNA re-replication, Hoechst DNA content imaging, 48 h. Potency, µM (doses to about 46.1 µM), inactives show at the highest dose re-replication activation, hits mostly activators. 340,000 tested, 1.8% active; note: potency is the fitted concentration of half-maximal effect; % of control where 0% means no effect; nearly all actives have a fitted effect of over 55% in size
#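 Readout is total intensity of Hoechst-stained nuclei, excited at 405 nm and collected at 500-530 nm. Compound treatment lasted 48 hr at 37 C in 5% CO2 before staining.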
# IL1B secr inh: inflammasome signaling inhibition, IL-1 beta readout; THP-1 LPS/ATP IL-1B secretion, AlphaLISA, 16 h; stronger effect = lower value; 360,000 tested, 4.7% active; AID 743279; activity change, % at 57.5 µM; in the data active = activity change below about -50%; inconclusive = mostly about -30% to -49%; note: % is set by controls: 0 for no effect and ±100 for the full control effect
#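 Secreted IL-1B measured by AlphaLISA bead assay after 16 h compound exposure of THP-1 cells; compounds (final up to 57.5 uM) added 1 h before LPS (250 ng/mL) and ATP (1.25 mM) stimulation; lower signal means less secretion.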
# KB-V1 cytotox: KB-V1 MDR subline cytotoxicity | 400,000 tested, 3.4% active | KB-V1 MDR cells viability, CellTiter-Glo, 72 h | Potency, µM (top dose mostly 46.1 µM), usual class: cytotoxic; note: potency is the fitted concentration of half-maximal effect; % is set by controls: 0 for no effect and ±100 for the full control effect; nearly all actives have a fitted effect of over 60% in size
#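 KB-V1 MDR subline cells in DMEM (phenol-red free, 10% FBS) exposed to compounds in qHTS concentration series for 72 h at 37 degrees C. Viability read by CellTiter-Glo luminescence; concentration-effect curves fitted after normalization and correction.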
# * = called active by the depositor; i = inactive; ? = inconclusive; / = not tested or not shown; [ ] = remark or other dose. This is a sample that favours compounds with a hit; in the whole collection about 9.9% have one here. Unless noted, calls come from the whole dose curve; as a rule, active = well fitted curve in the direction sought with a large enough effect; inconclusive = small, poorly fitted or top-dose-only effect, or another doubt; inactive = no such curve, though single readings can be large; an effect the other way counts as inactive or inconclusive.
SMILES,MCF10A rereplic,KB-3-1 cytotox,SW480 rerep,IL1B secr inh,KB-V1 cytotox
O=C1Nc2ccccc2Cc2ccccc21,/,i,/,?,i
COC(=O)c1cc2sc(Cl)cc2n1CC(=O)Nc1ccc(OC)c(OC)c1OC,26µM*,i,18%,14,i
Cc1cc(C)cc(NC(=O)COC(=O)COc2ccc(N(C)S(=O)(=O)c3cccs3)cc2)c1,1%,i,-7%,3,i
OC1(c2ccc(Cl)cc2)CCN(Cc2cn[nH]c2-c2ccc(F)cc2)CC1,1%,i,3%,?,i
COc1ccc(CCNC(=O)Nc2nc(C(N)COCc3ccccc3)cs2)cc1OC (stereo not drawn),/,i,/,?,i
CC1CCC(C(C)C)C(OC(=O)CSc2nc(N)cc(=O)[nH]2)C1 (stereo not drawn),-1%,i,0%,25,i
CN1CCc2c(sc(NC(=O)c3cc(Cl)sc3Cl)c2C(N)=O)C1,23µM*,i,?,-91*,i
CC1CCCC(C)N1c1ccc(S(=O)(=O)N2CCOCC2)cc1Cl (stereo not drawn),8.2µM*,i,?,34,?
COc1ccccc1N1CCN(C(=O)CN(CCc2ccccc2)S(C)(=O)=O)CC1,-3%,i,-6%,1,9.2µM*
O=C(NCC(=O)N(c1cccc(F)c1)C(C(=O)NC1CCCC1)c1cccnc1)c1cccs1 (stereo not drawn),-2%,i,0%,19,i
O=C(NC(=S)Nc1cccc(Cl)c1N1CCCCC1)c1ccc2c(c1)OCCO2,4.6µM*,i,?,-6,15µM*
C=CCn1c(SCc2ccc(C(=O)Nc3ccccc3)cc2)nnc1-c1ccccc1,2%,i,0%,-2,2.6µM*
O=C(N/N=C/c1c[nH]c2ccccc12)c1cccc(Cl)c1,13%,i,-22%,-2,?
COC(=O)Cn1c2ccc(OC)cc2c2nc(C)sc21,?,i,-3%,11,i
CC(=O)Nc1nnc(COc2ccccc2)s1,-2%,i,18µM*,3,i
CCSC1=NS(=O)(=O)c2ccccc21,/,i,/,/,?
CC(C)c1cc(C(=O)N2CCN(C(c3ccccc3)c3ccccc3)CC2)no1,6%,i,6%,-29,i
O=C(/C=C\N1CCOCC1)c1ccc(Br)cc1,5.8µM*,i,2%,-8,i
COc1ccc(C(=O)c2ccc(N(C)C)cc2)c2ccccc12,-3%,5.2µM*,-3%,55,2.1µM*
C=CCn1c(SCC(=O)NNC(=S)Nc2ccccc2)nnc1-c1ccccc1,5%,i,33%,/,i
CC(=O)Nc1ccc(S(=O)(=O)N2CCN(S(=O)(=O)c3ccccc3)CC2)cc1,1%,i,28%,0,i
Cc1ccc(C(=O)/C=C/c2ccc(-c3ccccc3[N+](=O)[O-])o2)cc1,-2%,i,-1%,-95*,i
O=C(Nc1cccnc1)C12CC3CC(CC(C3)C1)C2,7%,i,-8%,-3,i
Cc1cc(C)c2c(N)c(C(=O)Nc3ccc(C)c(C)c3)sc2n1,?,i,?,-5,i
CCOC(=O)c1cnc(-n2nc(C)cc2C)nc1NC1CCCC1,0%,i,-14%,24,5.2µM*
SMILES,MCF10A rereplic,KB-3-1 cytotox,SW480 rerep,IL1B secr inh,KB-V1 cytotox
NNC(=O)/C(=N/Nc1ccccc1)S(=O)(=O)c1ccc(Cl)cc1,?,18µM*,?,45,i
COc1ccc(/C=C/C(=O)c2c(O)cc(C)oc2=O)c(OC)c1,?,?,?,-18,?
C[n+]1ccnc2ccccc21,/,4.1µM*,/,/,10µM*
CCc1c(C)c(C#N)c2[nH]c3ccccc3n2c1=S,?,?,-58%,/,7.3µM*
C[n+]1ccc(/C=C/c2ccc(Br)cc2)cc1,7%,?,28%,?,i
O=P(OC1CCCCC1)(OC1CCCCC1)C(Nc1ccccc1)c1cccnc1 (stereo not drawn),?,i,-63%,-72*,?
COc1cc2c(NC3CCN(C)CC3)nc(N3CCCN(C)CC3)nc2cc1OCCCCCN(C)C,/,?,/,/,i
CCCN1C(=O)c2ccccc2NC1c1ccc(OC)cc1O (stereo not drawn),?,?,3%,16,5.8µM*
CCOC(=O)C1CCN(C(=O)COC(=O)/C=C/c2ccccc2)CC1,3%,?,7.3µM*,?,i
CCOc1ccc(Nc2ccnc3cc(Cl)ccc23)cc1,2%,?,?,-25,i
COc1ccc(C(=O)N/N=C(\C)c2ccccn2)cc1OC,?,?,?,-79*,2.3µM*
CCCCN(CCCC)Cc1ccc(C(=O)NNC(=O)Nc2ccc(Cl)cc2)o1,13%,i,?,-57*,i
Cc1ccc(S(=O)(=O)Nc2ccc3c(c2)nc(CCN2CCCCC2)n3C)cc1,-1%,i,?,-92*,i
CC[C@]12c3[nH]c4ccc(OC)cc4c3CCN1C(=O)C(CC(=O)NC/C=C(\C)CCC=C(C)C)C[C@@H]2C(=O)N1CCN(C(=O)c2ccco2)CC1 (stereo partly drawn),?,i,?,-53*,i
O=C1OCCN1C(=O)[C@H]1[C@H](c2ccc([N+](=O)[O-])cc2)C(c2ccc(F)cc2)=NN1c1ccccc1,-10%,i,8%,-51*,i
N#Cc1cc([N+](=O)[O-])cnc1N(CCO)CCO,-1%,i,/,0,i
CCc1nccn1CCC(=O)NC1CCCc2c1cnn2-c1ccc(F)cc1F (stereo not drawn),18%,?,?,34,i
O=C(Nc1ccc(C(=O)O)cc1)/C(=C\c1cccc([N+](=O)[O-])c1)NC(=O)c1ccc(Br)o1,-2%,i,5%,1,?
Cc1ccc(-c2ccnc(N3CCC(C(N)=O)CC3)n2)cc1,/,i,/,/,i
O=C(Nc1cccc(Cl)c1)N1CCC(CN2CCOCC2)CC1,/,i,/,/,i
O=C(Nc1ccc2ccccc2c1)C(c1ccc(C(F)(F)F)cc1)n1c(=O)c(-c2cc3ccccc3[nH]2)nc2ccccc21 (stereo not drawn),/,i,/,60,i
COc1ccccc1CC(=O)Nc1ccc([N+](=O)[O-])cc1O,?,?,-5%,-63*,?
NC(=O)c1ccsc1NC(=O)c1ccc2c(c1)CCCC2,29%,?,-7%,-55*,?
Cc1ccccc1NC(=O)c1sc2nc(N3CCOCC3)c3c(c2c1N)CC(C)(C)OC3,/,i,/,/,i
CCOc1ccc(CN(C)C(=O)CN2C(=O)NC(c3ccccc3)(c3ccccc3)C2=O)cc1,15%,i,0%,-59*,i
Cc1ccc(-n2cnc3c(sc4nc(N5CCOCC5)c5c(c43)CCCC5)c2=O)cc1,0%,i,-17%,12,i
